According to the supplement of paper PMC10849652:
Of roughly 8,800 targets only a part is listed; those with a hit were picked by preference. About 0.5% of all pairs of compound and target were hits. Unmarked numbers belong to inactive results.

Key:
Assay in all cases: log2 fold change, soluble protein after heating vs DMSO (PISA); higher = thermal stabilisation; K562 lysate, 10 uM; active = over 0.2 and 3.5 SD of the protein, either way, in both replicates (recomputed)
alvocidib = compound: CN1CC[C@H](c2c(O)cc(O)c3c(=O)cc(-c4ccccc4Cl)oc23)[C@H](O)C1 [alvocidib]
Procedure, shortened: (§1)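 K562 pellets were dounce-homogenised in PBS pH 7.4 with 1 mM MgCl2, and the crude extract at 1 mg/mL protein was treated with 10 μM compound for 30 min. Aliquots were heated for 3 min across 48°C-58°C, pooled, and brought to 0.5% NP-40 at 4°C; soluble protein was the supernatant after 21,000xg for 90 min. Soluble protein was quantified by TMTpro 16plex LC-MS/MS with channel sums equalised, and reported as log2 fold change in thermal stability against DMSO controls, with values from duplicates.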

Tubastatin A = compound: CN1CCc2c(c3ccccc3n2Cc2ccc(C(=O)NO)cc2)C1 [Tubastatin A]
Procedure, shortened: as §1

[1] = compound: CNC(=O)C1=CC=CC=C1NC2=NC(=NC=C2Cl)NC3=C(C=C(C=C3)N4CCOCC4)OC
Procedure, shortened: as §1

defactinib = compound: CNC(=O)c1ccc(Nc2ncc(C(F)(F)F)c(NCc3nccnc3N(C)S(C)(=O)=O)n2)cc1 [defactinib]
Procedure, shortened: as §1

[2] = compound: CNc1nc(-c2ccc3c(N)n[nH]c3c2)cc(N2C[C@@H](C(=O)NC3CCCCC3)CC[C@H]2C)n1
Procedure, shortened: as §1

encorafenib = compound: COC(=O)N[C@@H](C)CNc1nccc(-c2cn(C(C)C)nc2-c2cc(Cl)cc(NS(C)(=O)=O)c2F)n1 [encorafenib]
Procedure, shortened: as §1

[3] = compound: COC(=O)[C@H](CCSC)NC(=O)C1=C(C=C(C=C1)NC[C@H](CS)N)C2=CC=CC=C2
Procedure, shortened: as §1

alisertib = compound: COc1cc(Nc2ncc3c(n2)-c2ccc(Cl)cc2C(c2c(F)cccc2OC)=NC3)ccc1C(=O)O [alisertib]
Procedure, shortened: as §1

[4] = compound: COc1cc2nc(-c3cc(F)ccc3O)nc(N[C@@H]3CNC[C@H]3C(C)(C)O)c2cc1OC
Procedure, shortened: as §1

gefitinib = compound: COc1cc2ncnc(Nc3ccc(F)c(Cl)c3)c2cc1OCCCN1CCOCC1 [gefitinib]
Procedure, shortened: as §1

lapatinib = compound: CS(=O)(=O)CCNCc1ccc(-c2ccc3ncnc(Nc4ccc(OCc5cccc(F)c5)c(Cl)c4)c3c2)o1 [lapatinib]
Procedure, shortened: as §1

pictilisib = compound: CS(=O)(=O)N1CCN(Cc2cc3nc(-c4cccc5[nH]ncc45)nc(N4CCOCC4)c3s2)CC1 [pictilisib]
Procedure, shortened: as §1

crizotinib = compound: C[C@@H](Oc1cc(-c2cnn(C3CCNCC3)c2)cnc1N)c1c(Cl)ccc(F)c1Cl [crizotinib]
Procedure, shortened: as §1

[5] = compound: C[C@H](C1=CC=C(C=C1)C(=O)NC2=C3C=CNC3=NC=C2)N
Procedure, shortened: as §1

duvelisib = compound: C[C@H](Nc1ncnc2nc[nH]c12)c1cc2cccc(Cl)c2c(=O)n1-c1ccccc1 [duvelisib]
Procedure, shortened: as §1

gandotinib = compound: Cc1cc(Nc2cc(CN3CCOCC3)c3nc(C)c(Cc4ccc(Cl)cc4F)n3n2)n[nH]1 [gandotinib]
Procedure, shortened: as §1

tozasertib = compound: Cc1cc(Nc2cc(N3CCN(C)CC3)nc(Sc3ccc(NC(=O)C4CC4)cc3)n2)n[nH]1 [tozasertib]
Procedure, shortened: as §1

doramapimod = compound: Cc1ccc(-n2nc(C(C)(C)C)cc2NC(=O)Nc2ccc(OCCN3CCOCC3)c3ccccc23)cc1 [doramapimod]
Procedure, shortened: as §1

bafetinib = compound: Cc1ccc(NC(=O)c2ccc(CN3CC[C@H](N(C)C)C3)c(C(F)(F)F)c2)cc1Nc1nccc(-c2cncnc2)n1 [bafetinib]
Procedure, shortened: as §1

[6] = compound: Cc1cccc(CC(=O)N2CCc3c2ccc(-c2cn(C)c4ncnc(N)c24)c3F)n1
Procedure, shortened: as §1

UniProt P06753, sequence (P06753 whole entry, looked up): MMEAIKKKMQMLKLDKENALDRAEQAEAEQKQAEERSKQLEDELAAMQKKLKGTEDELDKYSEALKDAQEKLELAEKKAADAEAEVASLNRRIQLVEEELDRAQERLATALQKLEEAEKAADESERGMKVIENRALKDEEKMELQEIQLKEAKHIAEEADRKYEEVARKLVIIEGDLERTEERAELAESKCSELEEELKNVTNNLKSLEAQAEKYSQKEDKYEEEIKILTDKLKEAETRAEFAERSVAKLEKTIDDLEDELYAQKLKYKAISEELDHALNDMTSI
UniProt Q96DX7, sequence (Q96DX7 whole entry, looked up): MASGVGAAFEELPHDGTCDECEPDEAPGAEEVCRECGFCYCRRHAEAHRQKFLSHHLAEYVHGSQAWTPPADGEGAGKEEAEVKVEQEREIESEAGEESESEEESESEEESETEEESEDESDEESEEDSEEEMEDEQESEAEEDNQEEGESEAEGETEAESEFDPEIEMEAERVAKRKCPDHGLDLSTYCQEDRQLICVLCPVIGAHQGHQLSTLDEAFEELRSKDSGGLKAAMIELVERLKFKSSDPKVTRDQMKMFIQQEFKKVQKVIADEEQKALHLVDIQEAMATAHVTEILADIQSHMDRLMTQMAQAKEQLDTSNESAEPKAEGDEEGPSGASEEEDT
UniProt Q96Q05, sequence (Q96Q05 whole entry, looked up): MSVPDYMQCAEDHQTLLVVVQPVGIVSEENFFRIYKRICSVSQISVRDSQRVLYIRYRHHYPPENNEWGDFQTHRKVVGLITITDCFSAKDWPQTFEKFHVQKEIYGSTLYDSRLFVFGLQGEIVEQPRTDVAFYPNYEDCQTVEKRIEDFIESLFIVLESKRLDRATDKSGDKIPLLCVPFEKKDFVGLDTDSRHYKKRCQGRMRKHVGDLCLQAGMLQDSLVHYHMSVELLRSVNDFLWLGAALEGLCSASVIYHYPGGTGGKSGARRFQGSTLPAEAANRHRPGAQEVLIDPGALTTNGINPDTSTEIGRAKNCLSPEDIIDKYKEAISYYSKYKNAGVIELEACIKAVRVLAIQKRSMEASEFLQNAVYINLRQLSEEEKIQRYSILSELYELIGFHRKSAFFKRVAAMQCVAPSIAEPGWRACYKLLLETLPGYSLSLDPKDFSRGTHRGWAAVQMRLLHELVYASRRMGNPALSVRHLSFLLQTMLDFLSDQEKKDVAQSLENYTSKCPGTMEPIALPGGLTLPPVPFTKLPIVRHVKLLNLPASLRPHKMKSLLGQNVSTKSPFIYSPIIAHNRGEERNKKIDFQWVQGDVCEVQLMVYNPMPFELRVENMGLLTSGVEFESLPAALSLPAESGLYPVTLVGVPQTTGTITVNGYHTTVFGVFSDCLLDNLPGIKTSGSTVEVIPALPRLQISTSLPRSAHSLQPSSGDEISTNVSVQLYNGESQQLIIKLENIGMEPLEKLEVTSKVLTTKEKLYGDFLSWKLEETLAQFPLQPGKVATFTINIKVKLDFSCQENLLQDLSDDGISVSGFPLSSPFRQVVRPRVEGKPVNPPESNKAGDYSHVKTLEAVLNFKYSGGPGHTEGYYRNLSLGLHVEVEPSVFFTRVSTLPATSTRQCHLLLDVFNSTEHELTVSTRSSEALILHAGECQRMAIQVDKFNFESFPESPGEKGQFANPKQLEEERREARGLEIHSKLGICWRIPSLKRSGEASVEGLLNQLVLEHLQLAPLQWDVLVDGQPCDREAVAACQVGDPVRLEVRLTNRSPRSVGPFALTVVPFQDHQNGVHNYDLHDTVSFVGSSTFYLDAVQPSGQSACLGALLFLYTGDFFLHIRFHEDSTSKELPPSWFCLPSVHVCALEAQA
UniProt Q13509, sequence (Q13509 whole entry, looked up): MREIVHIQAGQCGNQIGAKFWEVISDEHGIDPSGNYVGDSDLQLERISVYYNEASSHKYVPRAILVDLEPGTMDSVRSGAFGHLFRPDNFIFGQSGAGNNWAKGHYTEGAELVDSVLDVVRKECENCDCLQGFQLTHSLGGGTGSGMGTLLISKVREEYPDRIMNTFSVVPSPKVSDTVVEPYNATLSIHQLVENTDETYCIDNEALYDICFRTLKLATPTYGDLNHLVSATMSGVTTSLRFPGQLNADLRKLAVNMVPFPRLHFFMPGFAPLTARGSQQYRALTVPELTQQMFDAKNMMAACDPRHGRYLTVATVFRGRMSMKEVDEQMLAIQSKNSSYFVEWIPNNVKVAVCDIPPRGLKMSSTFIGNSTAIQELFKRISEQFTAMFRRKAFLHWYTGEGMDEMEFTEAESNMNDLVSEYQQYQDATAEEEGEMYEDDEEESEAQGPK
UniProt P68371, sequence (P68371 whole entry, looked up): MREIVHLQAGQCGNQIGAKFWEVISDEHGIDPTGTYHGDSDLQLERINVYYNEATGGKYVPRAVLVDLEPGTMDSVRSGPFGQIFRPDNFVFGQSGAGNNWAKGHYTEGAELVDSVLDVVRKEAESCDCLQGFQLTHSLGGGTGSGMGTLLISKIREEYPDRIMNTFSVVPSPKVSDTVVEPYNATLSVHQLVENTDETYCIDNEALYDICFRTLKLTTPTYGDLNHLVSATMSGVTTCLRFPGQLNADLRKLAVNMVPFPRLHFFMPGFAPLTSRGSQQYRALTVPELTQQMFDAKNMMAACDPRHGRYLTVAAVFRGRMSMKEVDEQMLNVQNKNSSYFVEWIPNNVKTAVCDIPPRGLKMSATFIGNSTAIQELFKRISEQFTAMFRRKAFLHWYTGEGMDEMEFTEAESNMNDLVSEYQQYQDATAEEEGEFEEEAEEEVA
UniProt Q14258, sequence (Q14258 whole entry, looked up): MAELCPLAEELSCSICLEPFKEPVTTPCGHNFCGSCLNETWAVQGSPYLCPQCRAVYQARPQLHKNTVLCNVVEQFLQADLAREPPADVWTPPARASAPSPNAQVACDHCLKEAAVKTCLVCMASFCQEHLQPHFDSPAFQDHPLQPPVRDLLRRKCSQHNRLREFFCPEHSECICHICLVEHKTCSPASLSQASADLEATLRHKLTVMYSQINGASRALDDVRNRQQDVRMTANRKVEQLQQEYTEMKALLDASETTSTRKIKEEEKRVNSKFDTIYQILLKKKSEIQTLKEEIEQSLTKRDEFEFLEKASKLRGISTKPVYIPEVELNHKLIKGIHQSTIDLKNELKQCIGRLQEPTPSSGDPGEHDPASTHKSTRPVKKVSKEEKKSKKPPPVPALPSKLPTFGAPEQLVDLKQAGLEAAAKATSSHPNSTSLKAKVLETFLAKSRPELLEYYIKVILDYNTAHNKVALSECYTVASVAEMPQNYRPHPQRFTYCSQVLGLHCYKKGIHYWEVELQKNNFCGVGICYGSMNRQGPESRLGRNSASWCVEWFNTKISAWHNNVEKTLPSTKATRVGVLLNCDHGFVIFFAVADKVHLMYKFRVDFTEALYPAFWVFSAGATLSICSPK
UniProt Q01085, sequence (Q01085 whole entry, looked up): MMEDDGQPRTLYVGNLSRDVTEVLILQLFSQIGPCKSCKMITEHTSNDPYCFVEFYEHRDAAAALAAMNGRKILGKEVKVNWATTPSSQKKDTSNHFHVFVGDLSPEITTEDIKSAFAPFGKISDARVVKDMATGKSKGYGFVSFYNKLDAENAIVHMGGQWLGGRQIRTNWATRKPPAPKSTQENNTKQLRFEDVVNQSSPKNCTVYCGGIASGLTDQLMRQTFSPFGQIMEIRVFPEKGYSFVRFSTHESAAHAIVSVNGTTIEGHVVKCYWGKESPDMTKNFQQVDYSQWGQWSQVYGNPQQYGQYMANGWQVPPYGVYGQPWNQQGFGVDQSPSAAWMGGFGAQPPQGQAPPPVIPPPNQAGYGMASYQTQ
UniProt Q5TEJ8, sequence (Q5TEJ8 whole entry, looked up): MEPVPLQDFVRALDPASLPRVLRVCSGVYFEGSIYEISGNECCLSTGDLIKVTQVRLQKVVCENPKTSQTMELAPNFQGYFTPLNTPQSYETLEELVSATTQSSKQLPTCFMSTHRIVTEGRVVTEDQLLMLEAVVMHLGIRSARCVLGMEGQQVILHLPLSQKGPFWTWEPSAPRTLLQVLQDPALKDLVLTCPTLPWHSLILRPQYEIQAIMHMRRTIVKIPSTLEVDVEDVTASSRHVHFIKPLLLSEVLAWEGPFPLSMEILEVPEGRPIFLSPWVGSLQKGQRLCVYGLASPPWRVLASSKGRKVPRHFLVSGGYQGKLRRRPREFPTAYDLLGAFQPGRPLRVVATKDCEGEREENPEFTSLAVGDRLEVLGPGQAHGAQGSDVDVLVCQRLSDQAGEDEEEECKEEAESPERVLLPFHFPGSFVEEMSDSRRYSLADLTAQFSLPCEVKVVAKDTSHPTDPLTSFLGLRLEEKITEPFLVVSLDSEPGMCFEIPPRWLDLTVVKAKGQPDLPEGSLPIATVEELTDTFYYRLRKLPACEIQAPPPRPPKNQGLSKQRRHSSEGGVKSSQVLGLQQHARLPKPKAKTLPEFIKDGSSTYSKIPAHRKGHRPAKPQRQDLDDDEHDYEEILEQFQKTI
UniProt Q5R3I4, sequence (Q5R3I4 whole entry, looked up): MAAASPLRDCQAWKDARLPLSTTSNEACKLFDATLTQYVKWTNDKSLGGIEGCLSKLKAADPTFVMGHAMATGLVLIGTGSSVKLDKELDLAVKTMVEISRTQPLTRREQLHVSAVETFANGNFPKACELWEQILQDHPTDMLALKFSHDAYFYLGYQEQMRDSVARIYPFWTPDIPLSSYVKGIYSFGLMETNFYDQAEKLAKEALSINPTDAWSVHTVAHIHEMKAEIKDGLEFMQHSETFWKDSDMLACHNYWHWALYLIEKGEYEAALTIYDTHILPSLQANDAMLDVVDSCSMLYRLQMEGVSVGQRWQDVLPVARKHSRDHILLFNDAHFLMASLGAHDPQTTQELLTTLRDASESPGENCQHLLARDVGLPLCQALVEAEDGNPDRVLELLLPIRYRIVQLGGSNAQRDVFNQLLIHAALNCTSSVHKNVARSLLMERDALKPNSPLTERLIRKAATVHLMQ

Row | Target | log2 fold change (alvocidib) | log2 fold change (Tubastatin A) | log2 fold change [1] | log2 fold change (defactinib) | log2 fold change [2] | log2 fold change (encorafenib) | log2 fold change [3] | log2 fold change (alisertib) | log2 fold change [4] | log2 fold change (gefitinib) | log2 fold change (lapatinib) | log2 fold change (pictilisib) | log2 fold change (crizotinib) | log2 fold change [5] | log2 fold change (duvelisib) | log2 fold change (gandotinib) | log2 fold change (tozasertib) | log2 fold change (doramapimod) | log2 fold change (bafetinib) | log2 fold change [6]
1 | TPM3 (UniProt P06753) | 0.048 | 0.049 | -0.015 | 0.044 | -0.003 | -0.048 | -0.02 | -0.007 | 0 | 0.008 | 0.014 | 0.005 | 0.022 | 0.123 | 0.009 | -0.039 | -0.003 | -0.022 | 0.052 | -0.088
2 | TTC38 (UniProt Q5R3I4) | 0.121 | -0.013 | 0.004 | 0.001 | 0.034 | -0.045 | 0.013 | -0.046 | -0.018 | -0.069 | -0.034 | -0.029 | 0.031 | 0.213 | -0.022 | -0.116 | -0.011 | 0.301 (active) | 0.065 | -0.186
3 | TIAL1 isoform 2 (UniProt Q01085) | -0.005 | 0.05 | -0.015 | 0.006 | -0.005 | 0.009 | -0.053 | 0.027 | 0.013 | 0.041 | -0.013 | -0.063 | 0.038 | -0.024 | -0.014 | 0.054 | 0.011 | 0.007 | 0 | 0.001
4 | TUBB4B (UniProt P68371) | 0.032 | -0.017 | 0.024 | 0.018 | -0.039 | -0.03 | 0.067 | 0.019 | -0.013 | -0.028 | 0.027 | 0.017 | -0.027 | 0.053 | -0.029 | 0.004 | 0.011 | -0.024 | 0.027 | -0.043
5 | UBR4 (UniProt Q5T4S7) | 0.009 | -0.06 | 0.006 | 0.006 | -0.034 | 0.003 | 0.018 | 0.001 | 0.001 | -0.029 | -0.023 | -0.015 | -0.038 | -0.017 | -0.001 | -0.08 | 0 | 0.01 | -0.038 | 0.037
6 | TRIM44 (UniProt Q96DX7) | 0 | -0.013 | 0.057 | -0.045 | 0.04 | -0.047 | -0.034 | 0.041 | -0.121 | 0.088 | -0.242 (active) | -0.11 | -0.018 | 0.04 | 0.007 | 0.01 | -0.04 | 0.013 | 0.031 | -0.075
7 | TRIM25 (UniProt Q14258) | 0.022 | -0.04 | 0.009 | -0.009 | 0.042 | -0.011 | -0.058 | -0.01 | -0.002 | -0.029 | 0.009 | -0.031 | 0.1 | 0.031 | -0.021 | 0 | 0.03 | -0.036 | -0.012 | -0.038
8 | TUBGCP3 (UniProt Q96CW5) | -0.003 | -0.094 | 0.026 | 0.022 | -0.024 | 0.024 | 0.011 | 0.044 | -0.017 | 0.056 | -0.017 | 0.012 | -0.055 | -0.012 | 0.036 | -0.054 | 0.027 | 0.014 | -0.057 | 0.013
9 | TRAPPC9 isoform 2 (UniProt Q96Q05) | -0.017 | -0.128 | 0.002 | -0.011 | -0.075 | 0.022 | -0.015 | -0.036 | 0.021 | -0.017 | -0.02 | 0.012 | -0.084 | -0.053 | -0.038 | -0.037 | 0.037 | 0.029 | -0.026 | 0.021
10 | TUBB3 (UniProt Q13509) | -0.001 | -0.081 | 0.006 | 0.023 | -0.034 | -0.004 | 0.072 | 0.007 | 0.007 | -0.016 | 0.015 | 0.032 | -0.027 | 0.018 | 0.026 | 0.02 | 0.001 | -0.005 | 0.021 | 0.001
11 | THEMIS2 (UniProt Q5TEJ8) | -0.036 | -0.069 | 0.024 | 0.028 | 0 | -0.027 | 0.023 | 0.052 | -0.159 | 0.025 | -0.052 | 0.029 | -0.025 | 0.004 | -0.026 | -0.001 | 0.006 | -0.042 | -0.059 | 0.065
12 | UBR5 (UniProt O95071) | -0.011 | -0.084 | 0.002 | 0.016 | 0 | 0.025 | -0.044 | -0.028 | -0.005 | 0.014 | -0.003 | -0.009 | -0.055 | -0.01 | -0.004 | -0.018 | 0.001 | 0.012 | -0.047 | 0.046
